The structures appear in SMILES notation. Results filed as inconclusive are left out. A call without a number means that no potency is given here. Values without a mark were called inactive. Active and inactive are the calls of the source. Calls follow the shape of the dose curve; as a rule, active = well fitted inhibition curve with a large enough effect; inconclusive = small, poorly fitted or top-dose-only effect; inactive = no such curve, though single readings can be large or run the other way.

The test system of the test is Zika virus NS2B-NS3 protease (unlinked complex). Kind of test: Primary screen GU Rhodamine qHTS for Zika virus inhibitors: Unlinked NS2B-NS3 protease assay (AID 1347159). Also: nearly all actives have a fitted effect of over 60% in size. Particulars: Recombinant ZIKV NS2B-NS3 protease, Rhodamine110 substrate fluorescence; series mostly up to 107 µM. The method, boiled down:
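Percent inhibition came from the 15-min rise in Rhodamine110 fluorescence (1.5 microM substrate, ~15% conversion), normalized to no-inhibitor and no-enzyme wells and Hill-fitted. Unlinked protease, 25 nM, pH 8.0 Tris buffer; compounds up to 114 microM, 15-min preincubation.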
Background: In qHTS, concentration-response curves come from the screen itself.
For `COc1cc(/C=C/C(=O)O[C@H]2[C@@H]3C=CO[C@@H](O[C@@H]4O[C@H](CO)[C@@H](O)[C@H](O)[C@H]4O)[C@@H]3[C@@]3(CO)O[C@@H]23)ccc1O`, the Potency entry is “inactive”. Turning to `Nc1ncnc2c1ncn2[C@H]1O[C@@H](C(=O)N2CCN(CC(=O)Nc3cccc4c3CNC4=O)CC2)[C@H](O)[C@@H]1O`, the Potency entry was “inactive”. In the case of `CC1(C)C[C@H](O)C[C@@]2(C)[C@H]1[C@H](O)C=C1COC(=O)[C@@]12O`, the Potency result was “inactive”. Turning to `COc1ccc(-c2ccn(CC[C@](C)(C(=O)NO)S(C)(=O)=O)c(=O)c2)c(F)c1`, the Potency result was “inactive”.

`C[C@@H]1O[C@@H](O[C@H]2[C@H](OC(=O)[C@]34CCC(C)(C)C[C@H]3C3=CCC5[C@@]6(C)C[C@@H](O)[C@@H](O[C@@H]7O[C@H](CO)[C@@H](O)[C@H](O)[C@H]7O)[C@@](C)(CO)C6[C@H](O)C[C@@]5(C)[C@]3(C)CC4)OC[C@H](O)[C@@H]2O)[C@H](O)[C@H](O[C@@H]2OC[C@](O)(CO)[C@H]2O)[C@H]1O[C@@H]1OC[C@@H](O)[C@H](O[C@H]2O[C@H](C)[C@@H](O)[C@H](O)[C@@H]2O)[C@H]1O` (some centres undefined): the activity change, negative = inhibition was 9.3% [at 19.1 µM]. As for `O=C(O)CCc1c(C(=O)O)[nH]c2cc(Cl)cc(Cl)c12`, the Potency result is “inactive”. On the same count and under the same terms, the value for `CC(=O)N[C@H](Cc1c[nH]c2ccccc12)C(=O)OCc1cc(C(F)(F)F)cc(C(F)(F)F)c1` was “inactive”; that for `C=C1C2(C)CC3C4(C)C=CC(=O)OC(C)(C)C4CCC3(C)C1(C(=O)OC)C(=O)C(C)(O)C2=O` (centres undefined) was “inactive”. Consider `C=C[C@H]1[C@H](O[C@@H]2O[C@H](CO)[C@@H](O)[C@H](O)[C@H]2O)OC=C2C(=O)N3Cc4c([nH]c5ccccc5c4=O)[C@@H]3C[C@H]21`, for which the Potency entry is “inactive”.

For the origin of these results see PubChem BioAssay (NCATS).
